# nsP2pro primary: CHIKV nsP2 protease inhibition, primary qHTS | Q8JUX6 | FRET peptide cleavage, nsP2pro, fluorescence 1 h | Potency, µM (series often up to 24.9 µM), inactives show at the highest dose activity change, negative = inhibition, most hits filed as inhibitors | actives 1.1% (n = 31,000) | AID 1964107; also: nearly all actives have a fitted effect of over 60% in size
#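 Enzyme 150 nM, substrate 2.5 uM (both final); Tris-HCl 10 mM pH 8.0 + 0.01% Tween 20; cpd up to 25 uM, 7 pts; 15 min preinc., 1 h RT; fluorescence ex 525/em 598.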
# nsP2 cell sec: cell-based CHIKV nsP2 protease inhibition, secondary; shares compounds with nsP2pro primary; cell-based CHIKV nsP2 protease reporter assay; Potency, µM (doses to about 51.1 µM), for the others: top-dose activity change, negative = inhibition, usual class: inhibitors; actives 10% (n = 450); also: nearly all actives have a fitted effect of over 70% in size
# NSP2 full ctr: selectivity test for CHIKV nsP2 protease inhibitors: full-length NSP2; Full-length CHIKV NSP2 protease enzymatic counterscreen; actives 39% (n = 410); AID 1964101; Potency, µM (highest dose often 50.7 µM), inactives show at the highest dose activity change, negative = inhibition, most hits filed as inhibitors; shares compounds with nsP2pro primary; also: nearly all actives have a fitted effect of over 65% in size
# Furin counter: human furin inhibition, counterscreen for nsP2pro inhibitors | shares compounds with nsP2pro primary | Recombinant human furin enzymatic counterscreen, fluorogenic substrate | Potency, µM (doses to about 50.6 µM), inactives show at the highest dose activity change, negative = inhibition, most hits filed as inhibitors | actives 6% (n = 410)
# Target sequence (P09958 whole entry, looked up): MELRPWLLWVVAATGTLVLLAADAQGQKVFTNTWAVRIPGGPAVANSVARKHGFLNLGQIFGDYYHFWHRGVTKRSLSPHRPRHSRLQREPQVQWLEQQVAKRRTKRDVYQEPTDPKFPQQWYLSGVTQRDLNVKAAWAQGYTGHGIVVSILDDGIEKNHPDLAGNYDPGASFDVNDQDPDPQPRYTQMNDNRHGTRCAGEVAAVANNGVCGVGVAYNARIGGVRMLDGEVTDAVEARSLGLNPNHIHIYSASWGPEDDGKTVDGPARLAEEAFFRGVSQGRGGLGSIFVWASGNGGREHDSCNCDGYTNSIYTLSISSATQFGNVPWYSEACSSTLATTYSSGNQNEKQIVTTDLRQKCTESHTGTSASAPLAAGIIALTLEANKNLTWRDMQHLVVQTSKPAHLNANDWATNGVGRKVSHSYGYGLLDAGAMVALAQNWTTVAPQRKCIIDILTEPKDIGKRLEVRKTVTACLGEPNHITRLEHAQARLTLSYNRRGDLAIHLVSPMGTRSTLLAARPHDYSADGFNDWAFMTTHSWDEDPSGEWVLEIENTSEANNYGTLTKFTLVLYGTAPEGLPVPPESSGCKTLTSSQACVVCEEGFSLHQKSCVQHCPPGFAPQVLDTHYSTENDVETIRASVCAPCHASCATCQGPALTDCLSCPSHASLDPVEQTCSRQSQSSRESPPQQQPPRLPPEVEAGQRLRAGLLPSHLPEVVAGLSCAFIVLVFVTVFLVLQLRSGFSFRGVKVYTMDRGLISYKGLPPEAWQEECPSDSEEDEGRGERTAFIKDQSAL
# NS23 peptide cs: nsP2pro inhibition on native NS2/3 peptide substrate | actives 34% (n = 410) | shares compounds with nsP2pro primary | Potency, µM (top dose mostly 51 µM), without a hit: top-dose activity change, negative = inhibition, most hits filed as inhibitors | Purified CHIKV nsP2 protease, endogenous NS2/3 peptide cleavage; also: nearly all actives have a fitted effect of over 55% in size
# Papain cs: selectivity counter-screen for CHIKV nsP2 protease inhibitors: papain; shares compounds with nsP2pro primary; Potency, µM (highest dose often 51 µM), for the others: at the highest dose activity change, negative = inhibition, hits mostly inhibitors; purified papain protease activity, enzymatic inhibition; actives 5% (n = 410)
# nsP2pro confirm: CHIKV nsP2 protease inhibition, confirmatory qHTS. shares compounds with nsP2pro primary. CHIKV nsP2 protease enzymatic activity, qHTS. Potency, µM (highest dose often 25.5 µM), inactives show top-dose activity change, negative = inhibition, most hits filed as inhibitors. actives 43% (n = 410). AID 1964105; also: nearly all actives have a fitted effect of over 75% in size
# HCV NS3 4A cs: inhibits HCV NS3/4A protease in an nsP2pro selectivity counterscreen; HCV NS3/4A protease biochemical counterscreen; shares compounds with nsP2pro primary; AID 1964106; actives 20% (n = 410); Potency, µM (series often up to 50.9 µM), hits mostly inhibitors; also: nearly all actives have a fitted effect of over 55% in size
# Numbers without * were called inactive; i = inactive; ? = inconclusive; ! = a repeat was not active; [ ] = remark or other dose. The entries come from a sample that favours hits as a whole. Calls follow the shape of the full dose curve. % is scaled to controls: 0 for no effect and ±100 for the full control effect; potency is read from the fitted curve at half-maximal effect.
SMILES,nsP2pro primary,others
COc1cc(/C=C/C(=O)OC2CC(OC(C)=O)C(OC(C)=O)C3C2CCC2C(=O)OC(c4ccoc4)CC23C)ccc1O[C@@H]1O[C@H](CO)[C@@H](O)[C@H](O)[C@H]1O (stereo not given in full),-22.5%[10 µM],
COc1cccc(C(=O)N2CCCN(CCn3nc4n(c3=O)CCCC4)CC2)c1,-3.1%,
Oc1c(Br)cc(Br)cc1CNC1CCC(O)CC1 (stereo not given),8.81µM*,nsP2 cell sec=-6.8%;NSP2 full ctr=-4.6%;Furin counter=3.6%;NS23 peptide cs=-7.0%;Papain cs=-7.2%;nsP2pro confirm=-17.3%;HCV NS3 4A cs=i
COCCNC(=O)c1cc2c(Cl)nc3ccc(C)cc3c2s1,12.8%,
Oc1ccc(NCc2ccccc2OCc2ccccc2)cc1,3.01µM*,nsP2 cell sec=11.6µM*;NSP2 full ctr=?;Furin counter=-8.2%;NS23 peptide cs=18.3µM*;Papain cs=-6.7%;nsP2pro confirm=?;HCV NS3 4A cs=20.6µM*
O=C(NCC1CCC(=O)N(Cc2ccccc2)CC1)C1CCCCC1 (stereo not given),i,
Oc1cc(NCc2ccc(Cl)cc2)cc2cccnc12,2.5%,
NC(=O)c1ccc[n+](C2OC(COP(=O)([O-])OP(=O)(O)OCC3OC(n4cnc5c(N)ncnc54)C(O)C3O)C(O)C2O)c1 (stereo not given),-13.3%,
CC(C)C[C@H](CO)Nc1nc(S[C@@H](C)c2ccccc2)nc2nc(N)sc12,25.5%,
COc1ccnc(NC(=S)N2CCN(c3ccc4ccccc4n3)CC2)c1,4.3%,
Cc1noc(C)c1-c1cnc(Nc2ccc(CN3CCN(C)CC3)cc2)c2c1CCO2,-9.1%[39.2 µM],
Cc1ccc([S+](=O)([O-])N2CCCCC23Cc2ccccc2NC3=O)cc1 (stereo not given),i,
O=C(C1CCCN([S+](=O)([O-])c2cccc(C(F)(F)F)c2)C1)N1CCC(c2nc3ncccc3[nH]2)C1 (stereo not given),4.1%,
CNC(=O)[C@H]1C[C@]2(CCCCNC2=O)N(C(=O)c2cccc(C#N)c2)[C@H]1c1ccco1,-3.9%,
Cc1cc(Nc2ncc(Cl)c(Nc3ccccc3S(=O)(=O)C(C)C)n2)c(OC(C)C)cc1C1CCNCC1,64.0%,
C/C=C/c1ccc(O)c(OC)c1,?,nsP2 cell sec=-5.2%;NSP2 full ctr=18.3µM*;Furin counter=-10.6%;NS23 peptide cs=?;Papain cs=-5.5%;nsP2pro confirm=5.04µM*;HCV NS3 4A cs=?
COc1ccc(NC(=O)c2cnn3c(C)cc(C)nc23)cc1,0.4%,
Cn1ccnc1C(=O)N1CCC(Cc2ccc(CCC(=O)N3CCCC3)cc2)CC1,i,
COc1cccc(-c2ccc(CN3CCCC(N[S+](=O)([O-])c4c(C)noc4C)C3)cc2)c1 (stereo not given),-0.8%,
O=[S+]1([O-])N(Cc2ccccc2)C[C@@H](O)[C@]12CCN(Cc1ccc(C(F)(F)F)nc1)C2,-25.6%,
CN1CC[C@@H](c2c(O)cc(O)c3c(=O)cc(-c4ccccc4Cl)oc23)[C@@H](O)C1,0.8%,
C[C@@]12C[C@@H](c3ccoc3)OC(=O)C1CC[C@]1(C)[C@H]2[C@H]2C=C[C@]1(O)C(=O)O2 (stereo not given in full),5.44µM*,nsP2 cell sec=-8.8%[33.5 µM];NSP2 full ctr=8.9%[33.5 µM];Furin counter=11.8%[33.5 µM];NS23 peptide cs=3.1%[33.5 µM];Papain cs=-13.2%[33.5 µM];nsP2pro confirm=-8.9%[16.7 µM];HCV NS3 4A cs=i
CN[C@H]1C(=O)N[C@@H]2Cc3ccc(cc3)Oc3cc4cc(c3O[C@@H]3O[C@H](C(=O)O)[C@@H](O)[C@H](O)[C@H]3NC(=O)CCCCCCCCC(C)C)Oc3ccc(cc3Cl)[C@@H](O)[C@@H]3NC(=O)[C@H](NC(=O)[C@@H]4NC(=O)[C@@H](NC2=O)c2cc(cc(O)c2Cl)Oc2cc1ccc2O)c1ccc(O)c(c1)-c1c(O[C@H]2O[C@H](CO)[C@@H](O)[C@H](O)[C@@H]2O)cc(O)cc1[C@@H](C(=O)NCCCN(C)C)NC3=O,32.1%[10 µM],
COc1ccccc1CNc1nc(-c2ccco2)nn1S(=O)(=O)c1ccc(Cl)cc1,8.91µM*,nsP2 cell sec=17.0%
CC(=O)C1CCC(=O)N1Cc1ccccc1 (stereo not given),-5.7%,
SMILES,nsP2pro primary,others
Cc1nc(C)c(-c2ccc3ncnc(NCCc4cnc[nH]4)c3c2)s1,i,
Cc1ccccc1C1=CCN(C)CC1,-4.1%,
CSc1ncc(Cl)c(C(=O)NCc2ccc(C)cc2)n1,-3.2%,
C[C@H](O)[C@H](O)[C@@H](O)[C@@H](O)C=O,-11.7%,
COCCCOc1ccnc(CS(=O)c2nc3ccccc3[nH]2)c1C (stereo not given),-19.0%,
CC(=O)NCCC(=O)N1CCC2(CC1)CC(N[S+](C)(=O)[O-])c1ccccc12 (stereo not given),-4.6%,
N#Cc1cc(NC(=O)Nc2nnc(-c3ccncc3)s2)ccc1F,-18.3%,
Cc1cc(C)nc(NC(=S)N2CCN(Cc3cccc4ccccc34)CC2)c1,-6.0%,
O=C(NCc1ccnc2[nH]ccc12)c1cncc(Br)c1,-23.6%[39.2 µM],
CC(=O)c1ccc2c(c1)N(CCCN1CCN(CCO)CC1)c1ccccc1S2,-8.8%,
COCCNC(=O)Nc1ccc2nc(-c3cccs3)c(-c3cccs3)nc2c1,?,nsP2 cell sec=-3.8%;NSP2 full ctr=33.8%;Furin counter=-9.9%;NS23 peptide cs=-9.6%;Papain cs=49.2%;nsP2pro confirm=8.5%;HCV NS3 4A cs=i
NS(=O)(=O)C#Cc1ccccc1,7.85µM*,nsP2 cell sec=?;NSP2 full ctr=13µM*;Furin counter=-6.9%;NS23 peptide cs=?;Papain cs=-6.9%;nsP2pro confirm=6.34µM*;HCV NS3 4A cs=i
C[C@@H](COc1ccc(Oc2ccccc2)cc1)Oc1ccccn1,-9.5%[39.2 µM],
CCCCCCCCCCCCCCCc1cccc(O)c1C(=O)O,83.7%,
CC(=O)N[C@@H]1[C@@H](O)[C@H](O)[C@@H](CO)O[C@H]1O,-10.3%,
O=C(O[C@@H]1Cc2c(O)cc(O)cc2O[C@@H]1c1cc(O)c(O)c(O)c1)c1cc(O)c(O)c(O)c1,4.42µM*!,nsP2 cell sec=-26.8%;NSP2 full ctr=?;Furin counter=?;NS23 peptide cs=5.8µM*;Papain cs=?;nsP2pro confirm=4.49µM*;HCV NS3 4A cs=?
CC(C)CCC[C@@H](C)[C@H]1CC[C@H]2[C@@H]3CC[C@H]4C[C@@H](O)CC[C@]4(C)[C@@H]3CC[C@]12C,10.2%[10 µM],
O=c1oc2c3c(ccc2c2ccccc12)OCN(Cc1ccc(Cl)cc1)C3,?,nsP2 cell sec=206.0%;NSP2 full ctr=?;Furin counter=?;NS23 peptide cs=?;Papain cs=-3.8%;nsP2pro confirm=4.49µM*;HCV NS3 4A cs=i
Cc1cc(-c2nnc3n2CCCCC3)c(C)n1-c1ccc(C#N)cc1,i,
